From PubChem
Rows were chosen to be rich in hits. Some 6.1% of all compounds tested hit in one or more screens of this group.
D1 potentiator: human D1 dopamine receptor positive modulation | P21728 | HEK293 TREx D1 cells, calcium flux, dopamine EC20 potentiation | potentiation, % at 10 µM | 360,000 compounds, 0.036% hits; in the data active = potentiation above about 30%; also: 0% is about no effect
D3 antag: blocks the human D3 dopamine receptor; 360,000 compounds, 2.5% hits; AID 652054; max response, negative = inhibition, %; P35462; D3R cells, DiscoveRx beta-arrestin luminescence, antagonist mode; active compounds read low; in the data active = max response below about -50%; inconclusive = no clear call, values can overlap the other calls; also: % is scaled to controls: 0 for no effect and ±100 for the full control effect
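Cells plated overnight at 1500 cells/well, then exposed to library compounds with dopamine controls for 90 minutes at 37 degrees C. DiscoveRx reagent added for 30–60 minutes at room temperature; luminescence read, quantitative HTS format.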
D1 agonist: activates the human D1 dopamine receptor; P21728; HEK293 T-REx D1 cells, calcium flux, agonist mode; activation, % at 2 µM; 360,000 compounds, 1% hits; AID 504660; in the data active = activation above about 30%; also: 0% is about no effect
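Inducible HEK293 T-REx D1 cells, force-coupled to calcium signalling, were plated at 4000 cells/well with tetracycline and held overnight at 30 C. After no-wash calcium dye loading, compound-evoked calcium rise over 180 s flagged agonists.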
DRD3 agonist: D3 dopamine receptor (human) agonism | D3R DiscoveRx beta-arrestin cells, luminescence, 90 min | max activation, % | 410,000 compounds, 0.58% hits | AID 652048; in the data active = max activation above about 30%; also: 0% is about no effect
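Cells at 1500/well, incubated overnight, then treated with pinned compounds (dopamine as control) for 90 min at 37 degrees C. DiscoveRx reagent added for 30 - 60 minutes at room temperature; luminescence read.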
ERG Ets-DNA blk: inhibitors of human ERG Ets domain-DNA interaction | P11308 | fluorescence polarization, His-ERG Ets domain / labelled DNA | Potency, µM (highest dose often 76.9 µM), without a hit: at the top dose FP activity, negative = inhibition, usual class: inhibitors | 370,000 compounds, 0.028% hits | AID 624246; active = well fitted inhibition curve with a large enough effect in the polarisation, with a control signal flat; inconclusive = small, poorly fitted or top-dose-only effect, or effect the other way, or a change in a side signal; inactive = no such curve, though single readings can be large or run the other way; the % refers to the polarisation;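 also: polarization taken with two DNA probes labelled with fluorescein and Texas red; potency is read from the fitted curve at half-maximal effect; % of control where 0% means no effect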
Target sequence (P11308 whole entry, looked up, the tested form may be a part): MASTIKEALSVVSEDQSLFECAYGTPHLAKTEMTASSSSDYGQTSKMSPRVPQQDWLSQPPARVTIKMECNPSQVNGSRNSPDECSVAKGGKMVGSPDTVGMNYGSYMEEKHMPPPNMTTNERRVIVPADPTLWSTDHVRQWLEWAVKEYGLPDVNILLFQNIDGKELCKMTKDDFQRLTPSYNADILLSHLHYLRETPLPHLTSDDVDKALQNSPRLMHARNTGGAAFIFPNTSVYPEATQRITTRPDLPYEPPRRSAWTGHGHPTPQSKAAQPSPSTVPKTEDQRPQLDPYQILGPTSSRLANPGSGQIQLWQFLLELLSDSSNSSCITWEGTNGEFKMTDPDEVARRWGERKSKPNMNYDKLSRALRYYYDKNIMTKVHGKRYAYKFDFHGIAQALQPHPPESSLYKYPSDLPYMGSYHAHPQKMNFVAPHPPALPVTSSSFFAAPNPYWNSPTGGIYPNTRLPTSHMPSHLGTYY
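His-tagged ERG Ets domain (1 uM in the protein solution; 300mM KCl, 50mM Tris-HCl, 1mM EDTA, 1mM DTT, pH 7.5) received compound, then a probe mix of 5 nM fluorescein-DNA and 100nM Texas-615-DNA. Fluorescence polarization was read for both dyes.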
D1 antagonist: blocks dopamine activation of the human D1 receptor; P21728; HEK293 TREx D1 cells, calcium flux, dopamine EC80; active compounds read low; activity change, negative = inhibition, % at 10 µM; 360,000 compounds, 3.2% hits; AID 504652; in the data active = activity change below about -30%; also: % is scaled to controls: 0 for no effect and ±100 for the full control effect
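Allosteric or orthosteric antagonism assessed as attenuation of the calcium response to EC80 dopamine, added 180 s after compound, in induced HEK293 Trex D1 cells loaded with no-wash calcium dye.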
Active calls of the source: *; u = inconclusive; x = no result shown; ! = not active in a repeat.

SMILES	D1 potentiator	D3 antag	D1 agonist	DRD3 agonist	ERG Ets-DNA blk	D1 antagonist
CCOC(=O)COc1ccc(S(=O)(=O)Nc2ccc3c(c2)OCO3)cc1	-11.2	-21.7	63.1*	0.0	1.9%	2.5
Nc1c(C(=O)Nc2ccc(Cl)c(C(=O)O)c2)sc2nc3c(cc12)CCCC3	-7.8	13.7	13.0	11.8	2.8%	-61.5*
C/C(=C/C(=O)N1CCc2ccccc21)C(=O)O	0.8	11.3	1.0	2.5	-4.5%	-3.9
COC(=O)c1c(-c2ccc(N(C)C)cc2)sc2ccc(OC)cc12	x	174.7	x	134.0*	-9.2%	x
O=S(=O)(Nc1ccccc1Cl)c1ccc2[nH]c(=S)oc2c1	-0.9	-14.7	2.1	-2.3	2.4%	-6.7
OC1(c2ccc(F)cc2)CSC(=Nc2cccnc2)N1Cc1ccco1 (stereo unspecified)	-6.5	9.7	-0.3	0.7	-4.9%	x
O=[N+]([O-])c1ccc(OCC(O)CNCCNc2nccc(C(F)(F)F)n2)cc1 (stereo unspecified)	-1.1	-83.6*	5.4	-14.6	-9.4%	-5.0
O=C(CNC(=O)c1ccccc1O)N/N=C/c1cc(Br)ccc1OC(=O)/C=C/c1ccco1	-7.8	u	6.6	-19.8	9.5%	-32.7*
CCCN(C(=O)C1CSC2(C)CCC(=O)N12)c1c(N)n(Cc2ccccc2)c(=O)[nH]c1=O (stereo unspecified)	-1.4	8.7	3.2	3.2	-14.7%	-16.1
CC(C)Oc1ccc(/C(O)=C2/C(=O)C(=O)N(Cc3cccnc3)C2c2ccco2)cc1 (stereo unspecified)	-8.0	5.2	5.2	2.8	2.9%	1.4
COc1ccnc(Oc2ccc(Cl)cc2)c1C#N	-6.7	3.4	0.4	4.3	6.9%	-34.6*
CCc1ccc(NS(=O)(=O)c2ccc3oc(=O)ccc3c2)cc1	-1.4	2.8	11.4	-8.0	5.5%	-1.0
C=CCc1cc(C=O)cc(OC)c1OCc1ccc(C(=O)O)cc1	-0.4	7.4	3.3	-7.2	-4.3%	-7.5
O=C(NC1CCCC1)c1ccc2c(c1)N(Cc1c(F)cccc1Cl)C(=O)c1ccccc1S2	-1.6	x	10.0	3.5	0.1%	-8.9
O=C(COc1ccc(N2C(=O)c3ccccc3C2=O)cc1)c1ccccc1	-8.1	2.6	1.1	6.6	-0.7%	-32.1*
CC(C)c1ccc(/C=C(\c2nc3ccccc3[nH]2)S(=O)(=O)c2ccccc2)cc1	-5.4	-73.0*	3.2	-11.0	-1.4%	-13.4
CCC(C)NCC(O)COCc1ccc(Cl)cc1 (stereo unspecified)	-0.9	-18.3	36.2*	-3.7	2.0%	6.0
O=S(=O)(c1cccc2ccccc12)N1CCCCC1	-6.6	15.6	2.8	3.7	2.5%	6.6
CCOc1ccccc1CNC(=O)CN(c1ccc(C)cc1)S(=O)(=O)N(C)C	1.2	x	-0.6	-4.1	-1.9%	-3.5
Cc1cccc(/C=N/NC(=O)c2ccc3c(c2)OCCO3)c1O	0.4	x	3.8	x	x	4.4
Cc1cc(C(=O)N2CC=C(c3ccccc3)CC2)c2ccccc2n1	-3.4	7.2	2.0	-4.9	4.1%	-41.4*
COc1ccccc1C(=O)N1CCN=C1c1ccccc1	-4.8	-9.4	3.6	34.4*	-6.0%	-2.7
COc1ccc(/C=C2\Oc3cc(OC(=O)N4CCOCC4)ccc3C2=O)cc1	-3.0	5.6	2.8	0.8	-4.2%	-0.7
Fc1ccc(NC(=S)Nc2ccc(F)c(Cl)c2)cc1Cl	-0.8	u	15.4	0.5	-9.8%	-17.5
COc1ccc(Oc2ccc(/C=N/NC(=O)c3cccnc3)cc2[N+](=O)[O-])cc1	-8.0	-20.8	-2.9	-3.9	1.1%	-42.7*
SMILES	D1 potentiator	D3 antag	D1 agonist	DRD3 agonist	ERG Ets-DNA blk	D1 antagonist
O=C1NC(c2ccccc2)=C(c2nc3ccccc3s2)C(c2ccc(F)cc2)N1 (stereo unspecified)	2.9	-56.3*	0.5	14.3	-0.5%	0.4
COc1ccc(NC(=O)CSc2ccccn2)cc1OC	-3.4	12.6	0.5	7.6	-1.0%	2.0
O=C(COc1ccc2ccccc2c1Br)Nc1cccnc1	-10.2	-18.8	11.7	-9.4	7.5%	-41.5*
CCN(CC)CCNC(=O)c1ccc(NC(C)=O)cc1	-4.2	17.4	2.2	-0.1	-2.0%	-34.2*!
COc1ccc2cc(CN(CCCN3CCOCC3)Cc3nnnn3C3CCCCC3)c(=O)[nH]c2c1	-3.2	-50.4*	2.1	-35.1	9.1%	-7.4
CC1(C)Cc2cccc(OC(=O)NC3CCCCC3)c2O1	x	-17.3	x	-3.8	x	x
CCOC(=O)C1(CCCc2ccccc2)CCN(Cc2nccn2CC)CC1	-2.6	-3.4	2.3	-9.8	-0.8%	-5.7
OCCNc1nc(N2CCCCC2)nc2ccccc12	-5.0	-8.5	0.8	-6.9	-4.8%	-17.4
Cc1ccccc1Nc1nc(N)nc(CN2CCN(Cc3ccc4c(c3)OCO4)CC2)n1	-5.8	-4.6	-0.6	-8.1	-13.9%	-0.9
CC1(C(=O)Nc2ccc3c(c2)OCCO3)CCN1C(=O)C1(c2ccc(Cl)cc2)CCC1 (stereo unspecified)	x	21.9	x	72.5*	x	x
COc1cccc(N=Nc2ccc3cccnc3c2O)c1	4.2	-138.7*	6.3	-21.2	2.9%	-15.2
O=C(NCCc1ccccc1)C1Cc2c(-c3ccccc3)ccnc2O1 (stereo unspecified)	x	-67.5*	x	-10.0	x	x
CCCCN(C)c1c(N2CCC(C(=O)OCC)CC2)c(=O)c1=O	-5.3	2.5	3.1	-1.8	-6.2%	-3.4
CCOC(=O)Cc1cc(=O)[nH]c(/N=C(\N)Nc2ccc(C)c(C)c2)n1	-6.6	-6.2	4.5	1.1	10.3%	-43.8*
Cc1ccc(-c2noc(-c3ccoc3C)n2)cc1	6.9	20.1	103.7*	0.7	5.9%	-8.0
CN(C)c1ccc(-c2csc(C(O)(c3ccccc3)C(F)(F)F)n2)cc1 (stereo unspecified)	x	-94.2*	x	-12.2	x	x
COc1ccc(Nc2cc(C)nc(-n3nc(C)cc3C)n2)cc1Cl	-0.5	x	3.6	-26.2	1.3%	-33.9*
Cc1nn(CCOc2ccccc2Cl)c(C)c1[N+](=O)[O-]	9.6	u	7.6	-11.2	16.0%	2.0
CCCOc1ccc(-c2nc(N3CCN(CC)CC3)c3ccccc3n2)cc1	-4.2	u	0.3	-2.8	-5.8%	2.5
O=C1C=C(Nc2ccc(O)cc2)C(=O)c2ccccc21	-0.1	-14.2	0.5	-6.7	1.6%	-10.8
CN(NC(=O)Nc1ccc(Cl)cc1)c1c(Cl)c(Cl)nn1C	-2.7	1.3	10.2	11.4	9.8%	-40.5*
COc1cc2c(cc1OC)C(COc1cc(C)cc(C)c1)N(C(=O)COc1ccccc1)CC2 (stereo unspecified)	-0.3	x	2.2	6.2	-3.1%	-12.2
O=c1ccc2c(-c3ccccc3)c3ccc(O)cc3oc-2c1	8.2	33.3	-0.2	12.0	64.6%	-3.8
COc1cc(/C=C(\C#N)C(=O)c2c[nH]c3ccccc23)cc(OC)c1O	-2.0	-13.4	45.2*	5.9	123.7%	-3.9
